ChEMBL document CHEMBL3433997, “St. Jude Leishmania screening dataset” (2016)

Columns and labels:
Format in all cases: functional
[1] = biological target: Solute carrier family 2, facilitated glucose transporter member 1 (Homo sapiens) (UniProt P11166); experiment: ST_JUDE_LEISH: Cytotoxicity at 2uM final concentration against transgenic Leishmania Mexicana promastigotes LmGLUT1 that are glucose transport deficient and complemented with the human glucose transporter GLUT1. Activity is measured by DNA content using SYBR green in vitro
Solute carrier family 2, facilitated glucose transporter member 1 (Homo sapiens), sequence (P11166 whole entry): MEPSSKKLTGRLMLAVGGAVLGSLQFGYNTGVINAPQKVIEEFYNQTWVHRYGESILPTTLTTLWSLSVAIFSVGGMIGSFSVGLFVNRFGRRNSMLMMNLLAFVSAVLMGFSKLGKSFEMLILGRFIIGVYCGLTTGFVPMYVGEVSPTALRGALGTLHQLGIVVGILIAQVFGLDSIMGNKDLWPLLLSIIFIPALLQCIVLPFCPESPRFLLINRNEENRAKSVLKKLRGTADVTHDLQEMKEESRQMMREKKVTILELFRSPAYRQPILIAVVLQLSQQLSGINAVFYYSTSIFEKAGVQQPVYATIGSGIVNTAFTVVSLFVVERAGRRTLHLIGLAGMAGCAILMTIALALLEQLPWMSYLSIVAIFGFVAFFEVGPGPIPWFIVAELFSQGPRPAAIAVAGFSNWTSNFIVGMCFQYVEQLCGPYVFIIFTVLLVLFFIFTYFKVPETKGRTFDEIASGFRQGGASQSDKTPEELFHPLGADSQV

[2] = biological target: Hexose transporter 1 (Plasmodium falciparum) (UniProt O97467); experiment: ST_JUDE_LEISH: Cytotoxicity at 2uM final concentration against transgenic Leishmania Mexicana promastigotes LmPfHT that are glucose transport deficient and complemented with the Plasmodium falciparum hexose transporter. Activity is measured by DNA content using SYBR green in vitro
[3] = biological target: Glucose transporter (Leishmania mexicana) (UniProt O61059); experiment: ST_JUDE_LEISH: Cytotoxicity at 2uM final concentration against transgenic Leishmania Mexicana promastigotes LmGT2 that are glucose transport deficient and complemented with the L. Mexicana glucose transporter 2. Activity is measured by DNA content using SYBR green in vitro

SMILES | inhibition [1] [%] | inhibition [2] [%] | inhibition [3] [%]
CCn1ccc2c(N3CCCCS3(=O)=O)cc(C(=O)N[C@@H](Cc3ccccc3)[C@H](O)CNC(C)(C)c3cccc(C(F)(F)F)c3)cc21 | 0.44 | -1.1 | -1.56
FC(F)(F)c1ccc2[nH]c(-c3ccc(-c4cccc(CNCC5CCCO5)c4)cc3)nc2c1 (centres undefined) | 3.87 | 2.83 | 2.68
CCc1cn(C)c2c(N3CCCC3=O)cc(C(=O)N[C@@H](Cc3ccccc3)[C@H](O)CNC(C)(C)c3cccc(OC)c3)cc12 | 4.6 | 2.52 | 7.65
Nc1nccc2ccc(-c3ccsc3)cc12 | 5.2 | 3.92 | 4.09
Cc1sc(NC(=O)c2ccc([N+](=O)[O-])cc2Cl)c(C(N)=O)c1C | 2.24 | 2.08 | 2.74
COc1ccc2nccc(N3CCC(CCNCc4ccc5c(n4)NC(=O)CS5)CC3)c2n1 | 4.06 | 4.8 | 7.97
O=S(=O)(NCCN1CCCC1)c1cccc(-c2cccc(CNCCc3cccs3)c2)c1 | 11.7 | 12 | 8.7
Cc1cccc2nc(-c3cccc(-c4ccc(NC(=O)c5ccc(=O)[nH]n5)cc4)c3)[nH]c12 | 3.76 | 3.2 | 1.44
CC(C)C[C@@H](CNC[C@H](CC(C)C)NC(=O)OC(C)(C)C)NC(=O)OC(C)(C)C | -0.36 | -2.4 | -0.19
COC(=O)c1noc(C)c1I | 0.86 | 0.08 | 0.59
COc1ccc2nccc([C@@H](O)CN3CCC(NC(=O)COc4nc(SCc5ccc(F)cc5)nc5c4CCC5)CC3)c2c1 | 1.06 | 0.81 | -3.16
CC(C)NCc1ccc(-c2ccc(NC(=O)c3ccc(C#N)cc3)cc2)cc1 | 3.05 | 3.73 | 4.89
O=C(Cc1ccc(F)cc1)NC1CCN(c2ccnc3cc(Cl)ccc23)C1 (centres undefined) | 0.69 | 1.78 | 2.41
CC(C)(C)c1nn(-c2ccccc2)c2[nH]c(=O)c(CNCCc3ccccc3)cc12 | 0.22 | -1.47 | -1.89
NCC1CCCN1Cc1ccc(-c2ccc(-c3nc4ccccc4[nH]3)s2)cc1 (centres undefined) | -0.41 | -0.71 | -0.41
O=c1c2cccnc2sn1-c1ccccc1 | 0.94 | 0.87 | 0.72
CC1(C)NC(N)=NC(=N)N1OCCSCCON1C(=N)N=C(N)NC1(C)C | -0.9 | 0.07 | -0.26
c1ccc(-c2n[nH]cc2Nc2ccnc3ccccc23)nc1 | 5.35 | 3.76 | 3.97
CC(=O)Nc1ccc(CN2CCC(NC(=O)c3ccc(-c4cccc(OC(C)C)c4)s3)CC2)cc1 | 6.04 | 2.62 | 7.43
CC(C)c1cc(Oc2c(I)cc(CCNCc3ccccc3)cc2I)ccc1O | 0.46 | 1.39 | 0.47
Cc1nc(Nc2ccc(F)cc2)nc(N2CCc3ccccc3[C@@H]2C)c1C | 3.94 | 5.21 | 1.46
O=C(Nc1ccc2c(c1)CCC2)N[C@H]1CCN(Cc2ccc(OCCCN3CCCCC3)cc2)C1 | 1.25 | 2.37 | 2.47
COc1cc(C(=O)N2CCOC(CCN3CCC[C@H]3C(=O)Nc3ccccc3)(c3ccc(Cl)c(Cl)c3)C2)cc(OC)c1OC (some centres undefined) | 6.58 | 5.14 | 2.89
COc1ccc(C(=O)NC(c2ccc(Cl)cc2Cl)c2cc(Cl)c3cccnc3c2O)cc1 (centres undefined) | 0.87 | 3.16 | -1.58

SMILES | inhibition [1] [%] | inhibition [2] [%] | inhibition [3] [%]
CCc1ccc(C2CCN(CCCCNC(=O)c3ccc(NC(=O)c4ccc(Cl)cc4)cc3)CC2)cc1 | -0.05 | 0.38 | 0.05
COc1ccc2nccc([C@@H](O)CN3CCC(NCc4nc5c([N+](=O)[O-])cccc5[nH]4)CC3)c2c1 | 2.43 | 2.99 | 1.31
COc1ccc(CN2CCCN(Cc3cccc(NC(=O)c4ccc(Cl)c(Cl)c4)c3)CC2)cc1 | 2.61 | 4.62 | 0.01
CN(C)CCN(C)C(=O)c1cc(-c2ccncc2)c(-c2ccc(Cl)c(O)c2)o1 | 8.43 | 8.13 | 6.77
CN(C)CCCN1C(=O)c2[nH]nc(-c3ccc(Cl)cc3O)c2C1c1ccc(Cl)cc1 (centres undefined) | 0.82 | 0.66 | 1.69
Cc1noc(C)c1-c1ccc2c(Nc3ccccc3C(C)(C)C)c(C(=O)NCc3ccc4c(c3)OCO4)cnc2c1 | -1.21 | 2.69 | -0.92
CCCN1CCN(CC(O)CNC(=O)Nc2ccc(Cl)cc2)CC1 (centres undefined) | 2.81 | 0.64 | 4.07
Nc1ccc(-c2cc(Cl)cc(Cl)c2)cc1-c1cc2ccccc2[nH]1 | 2.84 | 1.08 | -0.38
O=C(NCc1cccs1)[C@H](Cc1ccccc1)Nc1ccnc(NCCc2ccc(F)cc2)n1 | 11.2 | 9.62 | 9.52
CC(C)OC(=O)c1ccccc1S(N)(=O)=O | 15.3 | 12.7 | 7.97
O=C(Nc1cccc(-c2csc(-c3ccccc3)n2)c1)c1cccs1 | 2.64 | 2.57 | 0.7
COc1ccc2nc(N)nc(C)c2c1 | 4.18 | 2.86 | 2.78
O=c1cc(NCCCNCc2ccc(Cl)c(Cl)c2)[nH]c2ccc(Oc3ccccc3)cc12 | -1.41 | -1.42 | -0.72
C=CCOC(=O)N1CCC(CNCc2ccc(-c3cccc(-c4nc5cc(F)ccc5[nH]4)c3)cc2)C1 (centres undefined) | 1.77 | 2.36 | 3.88
Cc1ccc(NC(=O)c2cc(Br)cc(N3CCC(N(C)C)CC3)c2)cc1F | 7.55 | 7.67 | 6.75
COc1ccc(CNc2ccnc3cc(OC)ccc23)cc1 | -1.06 | 12.2 | 3.66
CCn1c(-c2nonc2N)nc2c(-c3ccc(CO)o3)ncc(OCCCN)c21 | 6.54 | 3.21 | 5.17
O=C(Cc1n[nH]c(=O)c2ccccc12)Nc1cccc(C(=O)Nc2cccc(C(F)(F)F)c2)c1 | 3.52 | 4.12 | 2.16
C=CCN1Cc2c(O)cccc2C(c2ccc(O)c(O)c2)C1 (centres undefined) | 6.49 | 5.18 | 4.91
CCN(CC)c1ccc(C=CC(=O)NCCN2CCC(N(C)C3CCCCC3C)CC2)cc1 (centres undefined) | -2.14 | -0.93 | -0.02
Cc1cc(N/N=C/c2cccc([N+](=O)[O-])c2)c2cc(F)ccc2n1 | 2.55 | 1.82 | 0.14
COc1ccc(Br)cc1C1C2C(=O)N(c3ccc(Br)cc3)C(=O)C2C2(C(=O)O)CC(OCc3ccccc3)CN12 (centres undefined) | 12.4 | 12 | 10.2
O=C(NCCCCN1CCC(c2c[nH]c3ccccc23)CC1)c1sc(-c2ccc(C(F)(F)F)cc2)nc1CO | 7.38 | 8.88 | 5.81
Clc1ccc(-n2cnc3c(Nc4ccc(Oc5ccccc5)cc4)ncnc32)cc1Cl | 1.38 | 1.39 | -1.22
